The source of these data is PMC7862700, “An all-to-all approach to the identification of sequence-specific readers for epigenetic DNA modifications on cytosine”.

Holding throughout (test): DAPPL (digital affinity profiling via proximity ligation, sequencing); 10 mM Tris-HCl pH 7.5, 50 mM NaCl, 1 mM DTT, 4% glycerol, room temperature, 30 min; GST-TFs on glutathione beads, 16-mer random dsDNA library, 0.1% formaldehyde crosslink after washing; high values mean tight binding
The target in one assay is T1, FEV (Homo sapiens, UniProt Q99581 1-238).
T1 sequence: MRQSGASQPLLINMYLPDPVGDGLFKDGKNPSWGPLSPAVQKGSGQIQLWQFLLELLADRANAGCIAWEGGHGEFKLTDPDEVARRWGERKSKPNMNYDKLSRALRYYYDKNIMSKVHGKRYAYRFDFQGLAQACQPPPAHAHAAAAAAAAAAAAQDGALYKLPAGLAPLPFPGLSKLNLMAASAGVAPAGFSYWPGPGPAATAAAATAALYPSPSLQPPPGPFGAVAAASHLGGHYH
To be noted: protein: recombinant; tags: N-terminal GST; dsDNA, one strand shown. An outline of the steps: (§1)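 After expression in yeast as GST fusions, human transcription factors were bound to glutathione beads, DNA-barcoded and mixed with a tag-only sample. The pools were incubated with 200 nmole of a 16-mer random double-stranded DNA library in Tris/NaCl/DTT/glycerol buffer (30 min, room temperature), washed and crosslinked with 0.1% formaldehyde. Proximity ligation with BsaI/T4 ligase ran for 1 h at 37 °C, before PCR amplification and sequencing on an Illumina NextSeq500. Binding signal is a hexamer's read frequency for a factor divided by its frequency for the tag-only sample.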

The target of another assay is ETV5 (Homo sapiens, UniProt P41161 1-510). To be noted: protein: recombinant; tags: N-terminal GST; dsDNA, one strand shown. An outline of the steps:
as §1

A further assay has as its target HSF1 (Homo sapiens, UniProt Q00613 1-529). To be noted: protein: recombinant; tags: N-terminal GST; chain copies: 3; dsDNA, one strand shown. In outline:
as §1

The target in another assay is T2, SPIC (Homo sapiens, UniProt Q8N5J4 1-248).
T2 sequence: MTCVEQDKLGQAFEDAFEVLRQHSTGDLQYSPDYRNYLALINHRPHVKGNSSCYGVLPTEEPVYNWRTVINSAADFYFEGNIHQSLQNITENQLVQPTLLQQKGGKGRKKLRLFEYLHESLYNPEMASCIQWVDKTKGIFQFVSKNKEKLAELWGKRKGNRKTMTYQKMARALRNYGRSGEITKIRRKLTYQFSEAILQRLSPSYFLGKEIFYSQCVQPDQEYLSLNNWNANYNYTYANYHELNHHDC
The following applies: protein: recombinant; tags: N-terminal GST; dsDNA, one strand shown. An outline of the steps: as §1

Another assay has as its target ELF4 (Homo sapiens, UniProt Q99607 1-663). To be noted: protein: recombinant; tags: N-terminal GST; dsDNA, one strand shown. In outline:
as §1

The target in another assay is T3, ELK4 (Homo sapiens, UniProt P28324-2 1-405).
T3 sequence: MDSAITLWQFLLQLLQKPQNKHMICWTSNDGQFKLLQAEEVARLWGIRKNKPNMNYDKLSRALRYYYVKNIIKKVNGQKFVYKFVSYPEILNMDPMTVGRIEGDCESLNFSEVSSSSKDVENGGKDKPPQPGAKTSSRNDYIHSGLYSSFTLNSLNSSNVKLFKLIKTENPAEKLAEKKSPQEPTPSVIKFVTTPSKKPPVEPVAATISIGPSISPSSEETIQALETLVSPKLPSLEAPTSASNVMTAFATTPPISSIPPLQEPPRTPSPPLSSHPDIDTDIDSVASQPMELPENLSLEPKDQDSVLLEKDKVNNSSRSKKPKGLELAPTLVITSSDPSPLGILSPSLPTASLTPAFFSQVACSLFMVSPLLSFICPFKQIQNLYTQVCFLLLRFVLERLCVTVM
The following applies: protein: recombinant; tags: N-terminal GST; dsDNA, one strand shown. An outline of the steps: as §1

For a further assay, the target named is T4, ETV2 (Homo sapiens, UniProt O00321 1-342).
T4 sequence: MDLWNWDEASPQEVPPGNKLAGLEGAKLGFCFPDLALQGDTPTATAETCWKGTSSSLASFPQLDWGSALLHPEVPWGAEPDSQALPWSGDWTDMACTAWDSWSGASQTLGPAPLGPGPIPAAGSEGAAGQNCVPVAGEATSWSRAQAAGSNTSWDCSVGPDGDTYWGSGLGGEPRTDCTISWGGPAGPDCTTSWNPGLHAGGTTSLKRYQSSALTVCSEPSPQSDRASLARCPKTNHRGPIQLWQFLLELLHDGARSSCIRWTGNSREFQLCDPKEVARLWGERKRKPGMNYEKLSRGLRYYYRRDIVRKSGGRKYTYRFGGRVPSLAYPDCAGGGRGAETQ
To be noted: protein: recombinant; tags: N-terminal GST; dsDNA, one strand shown. In outline:
as §1

A further assay deals with T5, ELF3 (Homo sapiens, UniProt P78545 1-371).
T5 sequence: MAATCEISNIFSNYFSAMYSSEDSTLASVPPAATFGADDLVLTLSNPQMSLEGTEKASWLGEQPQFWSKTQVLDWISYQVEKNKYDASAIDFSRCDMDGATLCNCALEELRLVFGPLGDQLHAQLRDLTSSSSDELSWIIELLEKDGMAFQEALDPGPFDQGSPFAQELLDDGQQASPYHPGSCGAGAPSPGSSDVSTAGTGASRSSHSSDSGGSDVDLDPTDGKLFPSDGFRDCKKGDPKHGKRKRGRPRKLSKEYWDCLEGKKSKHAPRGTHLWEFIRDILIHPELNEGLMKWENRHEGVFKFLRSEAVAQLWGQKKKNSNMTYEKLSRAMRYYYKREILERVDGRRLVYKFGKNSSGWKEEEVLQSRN
To be noted: protein: recombinant; tags: N-terminal GST; dsDNA, one strand shown. In outline:
as §1

The next assay concerns the target CRX (Homo sapiens, UniProt O43186 1-299). To be noted: protein: recombinant; tags: N-terminal GST; dsDNA, one strand shown. An outline of the steps: as §1
Another assay deals with ETV1 (Homo sapiens, UniProt P50549 1-477). To be noted: protein: recombinant; tags: N-terminal GST; dsDNA, one strand shown. In outline:
as §1

Another assay concerns the target T6, ERF (Homo sapiens, UniProt P50548 1-548).
T6 sequence: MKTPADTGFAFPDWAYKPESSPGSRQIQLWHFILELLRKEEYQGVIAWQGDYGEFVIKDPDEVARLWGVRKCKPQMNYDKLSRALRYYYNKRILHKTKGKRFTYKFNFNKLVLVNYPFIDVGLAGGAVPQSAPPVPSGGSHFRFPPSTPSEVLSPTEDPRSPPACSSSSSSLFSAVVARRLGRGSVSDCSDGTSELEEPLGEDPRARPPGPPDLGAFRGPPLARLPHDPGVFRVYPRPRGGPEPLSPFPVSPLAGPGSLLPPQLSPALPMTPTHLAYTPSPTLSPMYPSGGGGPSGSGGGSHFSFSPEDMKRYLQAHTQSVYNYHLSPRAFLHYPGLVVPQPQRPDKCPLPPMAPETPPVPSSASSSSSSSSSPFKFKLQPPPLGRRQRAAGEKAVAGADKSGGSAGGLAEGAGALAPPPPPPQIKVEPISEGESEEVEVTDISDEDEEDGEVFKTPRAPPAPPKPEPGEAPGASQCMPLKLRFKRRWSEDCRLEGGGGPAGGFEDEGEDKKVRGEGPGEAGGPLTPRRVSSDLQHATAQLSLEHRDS
To be noted: protein: recombinant; tags: N-terminal GST; dsDNA, one strand shown. In outline: as §1

The target of the next assay is T7, ETV3L (Homo sapiens, UniProt Q6ZN32 1-361).
T7 sequence: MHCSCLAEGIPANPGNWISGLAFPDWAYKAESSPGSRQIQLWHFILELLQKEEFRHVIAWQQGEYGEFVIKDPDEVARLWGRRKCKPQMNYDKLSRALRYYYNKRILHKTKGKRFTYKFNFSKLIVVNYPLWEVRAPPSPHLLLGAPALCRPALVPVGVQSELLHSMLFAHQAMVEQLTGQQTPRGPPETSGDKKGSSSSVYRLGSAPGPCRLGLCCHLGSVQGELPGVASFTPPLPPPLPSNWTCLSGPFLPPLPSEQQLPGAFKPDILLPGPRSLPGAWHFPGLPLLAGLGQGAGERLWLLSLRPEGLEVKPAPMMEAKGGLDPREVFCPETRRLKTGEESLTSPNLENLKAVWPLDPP
To be noted: protein: recombinant; tags: N-terminal GST; dsDNA, one strand shown. In outline: as §1

The next assay deals with T8, ETS2 (Homo sapiens, UniProt P15036 1-469).
T8 sequence: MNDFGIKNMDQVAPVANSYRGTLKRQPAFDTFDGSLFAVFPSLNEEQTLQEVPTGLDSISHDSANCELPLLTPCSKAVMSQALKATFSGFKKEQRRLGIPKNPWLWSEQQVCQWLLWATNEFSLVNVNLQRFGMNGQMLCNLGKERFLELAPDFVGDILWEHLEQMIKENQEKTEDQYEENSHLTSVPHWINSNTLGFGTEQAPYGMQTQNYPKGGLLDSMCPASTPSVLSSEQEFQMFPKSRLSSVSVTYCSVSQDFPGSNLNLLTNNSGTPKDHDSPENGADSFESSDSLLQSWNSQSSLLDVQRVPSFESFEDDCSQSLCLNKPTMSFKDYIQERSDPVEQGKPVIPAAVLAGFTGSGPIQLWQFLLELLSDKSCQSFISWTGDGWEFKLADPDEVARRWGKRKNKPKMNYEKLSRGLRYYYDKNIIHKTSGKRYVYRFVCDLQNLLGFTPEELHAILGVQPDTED
The following applies: protein: recombinant; tags: N-terminal GST; dsDNA, one strand shown. An outline of the steps: as §1

The target in the next assay is T9, SPDEF (Homo sapiens, UniProt O95238 1-335).
T9 sequence: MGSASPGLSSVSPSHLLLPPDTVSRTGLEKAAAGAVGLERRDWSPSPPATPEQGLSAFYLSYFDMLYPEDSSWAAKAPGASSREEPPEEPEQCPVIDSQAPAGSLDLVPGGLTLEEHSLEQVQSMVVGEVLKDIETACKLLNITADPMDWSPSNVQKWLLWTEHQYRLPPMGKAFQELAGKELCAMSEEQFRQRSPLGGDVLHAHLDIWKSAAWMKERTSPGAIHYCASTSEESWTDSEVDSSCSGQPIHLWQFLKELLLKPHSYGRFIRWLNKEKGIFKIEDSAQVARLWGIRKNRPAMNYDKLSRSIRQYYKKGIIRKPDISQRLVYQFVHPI
To be noted: protein: recombinant; tags: N-terminal GST; dsDNA, one strand shown. In outline: as §1

In a further assay the target is T10, ETV7 (Homo sapiens, UniProt Q9Y603 1-341).
T10 sequence: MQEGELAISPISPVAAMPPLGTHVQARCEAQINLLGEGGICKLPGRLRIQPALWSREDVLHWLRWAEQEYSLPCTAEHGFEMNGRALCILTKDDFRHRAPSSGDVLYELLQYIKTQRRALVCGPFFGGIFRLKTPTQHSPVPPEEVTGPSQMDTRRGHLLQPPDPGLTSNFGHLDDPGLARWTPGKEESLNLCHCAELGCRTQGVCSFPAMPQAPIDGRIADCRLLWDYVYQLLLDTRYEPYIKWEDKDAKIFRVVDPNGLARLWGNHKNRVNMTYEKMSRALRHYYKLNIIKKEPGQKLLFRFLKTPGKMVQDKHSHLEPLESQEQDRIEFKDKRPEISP
The following applies: protein: recombinant; tags: N-terminal GST; dsDNA, one strand shown. An outline of the steps:
as §1

A further assay addresses T11, ELF5 (Homo sapiens, UniProt Q9UKW6-2 1-255).
T11 sequence: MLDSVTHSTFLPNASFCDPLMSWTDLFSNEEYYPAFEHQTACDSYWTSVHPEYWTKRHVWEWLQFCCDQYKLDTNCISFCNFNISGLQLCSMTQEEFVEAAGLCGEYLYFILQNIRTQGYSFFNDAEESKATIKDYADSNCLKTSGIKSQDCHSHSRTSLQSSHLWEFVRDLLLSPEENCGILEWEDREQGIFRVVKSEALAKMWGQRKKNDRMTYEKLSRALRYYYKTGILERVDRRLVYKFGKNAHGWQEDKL
To be noted: protein: recombinant; tags: N-terminal GST; dsDNA, one strand shown. In outline: as §1

The target of a further assay is T12, ETV3 (Homo sapiens, UniProt P41162-2 1-143).
T12 sequence: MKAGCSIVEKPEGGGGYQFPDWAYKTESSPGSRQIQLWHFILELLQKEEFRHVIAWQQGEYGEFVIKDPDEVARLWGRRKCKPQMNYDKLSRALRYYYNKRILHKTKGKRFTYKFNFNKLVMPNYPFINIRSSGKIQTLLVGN
The following applies: protein: recombinant; tags: N-terminal GST; dsDNA, one strand shown. An outline of the steps: as §1

A further assay addresses ETV6 (Homo sapiens, UniProt P41212 1-452). The following applies: protein: recombinant; tags: N-terminal GST; dsDNA, one strand shown. In outline:
as §1

Chain of CRX (O43186 whole entry): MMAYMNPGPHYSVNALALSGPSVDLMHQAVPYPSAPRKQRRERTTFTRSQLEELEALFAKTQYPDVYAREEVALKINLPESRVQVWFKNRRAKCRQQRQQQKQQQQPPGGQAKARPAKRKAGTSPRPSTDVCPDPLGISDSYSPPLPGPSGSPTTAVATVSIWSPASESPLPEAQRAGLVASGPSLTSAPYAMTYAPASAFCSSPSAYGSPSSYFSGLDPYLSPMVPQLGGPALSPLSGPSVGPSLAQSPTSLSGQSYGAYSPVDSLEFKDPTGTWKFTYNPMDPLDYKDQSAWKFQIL
Chain of HSF1 (Q00613 whole entry): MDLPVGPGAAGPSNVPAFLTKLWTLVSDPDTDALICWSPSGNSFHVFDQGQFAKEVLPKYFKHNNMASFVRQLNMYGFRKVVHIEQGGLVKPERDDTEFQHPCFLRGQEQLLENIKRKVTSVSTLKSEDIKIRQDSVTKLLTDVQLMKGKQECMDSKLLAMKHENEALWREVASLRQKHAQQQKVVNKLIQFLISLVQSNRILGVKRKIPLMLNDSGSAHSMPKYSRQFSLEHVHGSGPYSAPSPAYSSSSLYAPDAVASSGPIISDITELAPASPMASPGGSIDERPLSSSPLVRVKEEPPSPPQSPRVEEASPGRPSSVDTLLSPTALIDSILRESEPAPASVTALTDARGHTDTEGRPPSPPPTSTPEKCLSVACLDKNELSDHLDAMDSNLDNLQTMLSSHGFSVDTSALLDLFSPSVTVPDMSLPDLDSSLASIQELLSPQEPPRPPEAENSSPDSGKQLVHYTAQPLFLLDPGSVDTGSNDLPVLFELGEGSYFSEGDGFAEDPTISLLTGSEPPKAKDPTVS
Chain of ETV5 (P41161 whole entry): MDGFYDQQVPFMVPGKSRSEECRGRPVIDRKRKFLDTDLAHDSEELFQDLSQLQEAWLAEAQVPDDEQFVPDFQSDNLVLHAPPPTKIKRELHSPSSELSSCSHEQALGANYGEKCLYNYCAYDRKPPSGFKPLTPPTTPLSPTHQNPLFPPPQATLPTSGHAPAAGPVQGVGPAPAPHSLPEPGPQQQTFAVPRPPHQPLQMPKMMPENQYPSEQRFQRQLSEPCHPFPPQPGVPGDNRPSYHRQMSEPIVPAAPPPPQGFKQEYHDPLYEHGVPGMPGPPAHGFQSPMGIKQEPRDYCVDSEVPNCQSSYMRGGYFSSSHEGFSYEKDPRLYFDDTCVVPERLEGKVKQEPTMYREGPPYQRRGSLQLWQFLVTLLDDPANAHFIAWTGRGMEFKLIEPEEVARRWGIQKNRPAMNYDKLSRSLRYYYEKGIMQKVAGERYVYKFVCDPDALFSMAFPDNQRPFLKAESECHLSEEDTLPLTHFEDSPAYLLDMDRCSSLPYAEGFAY
Chain of ETV1 (P50549 whole entry): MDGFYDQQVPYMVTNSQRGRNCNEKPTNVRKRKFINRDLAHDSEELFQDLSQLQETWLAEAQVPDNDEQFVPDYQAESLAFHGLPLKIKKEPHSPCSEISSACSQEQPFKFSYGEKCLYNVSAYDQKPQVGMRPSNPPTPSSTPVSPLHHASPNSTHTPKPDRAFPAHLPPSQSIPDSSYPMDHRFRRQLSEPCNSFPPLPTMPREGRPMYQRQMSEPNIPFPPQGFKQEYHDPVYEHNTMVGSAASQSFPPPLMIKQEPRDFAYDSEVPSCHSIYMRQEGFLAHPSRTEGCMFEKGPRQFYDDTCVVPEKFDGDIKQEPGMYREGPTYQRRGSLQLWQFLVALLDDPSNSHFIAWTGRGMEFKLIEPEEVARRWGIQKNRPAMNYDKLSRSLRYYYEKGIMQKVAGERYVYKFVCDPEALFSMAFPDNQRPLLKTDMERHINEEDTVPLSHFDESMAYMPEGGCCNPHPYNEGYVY
Chain of ETV6 (P41212 whole entry): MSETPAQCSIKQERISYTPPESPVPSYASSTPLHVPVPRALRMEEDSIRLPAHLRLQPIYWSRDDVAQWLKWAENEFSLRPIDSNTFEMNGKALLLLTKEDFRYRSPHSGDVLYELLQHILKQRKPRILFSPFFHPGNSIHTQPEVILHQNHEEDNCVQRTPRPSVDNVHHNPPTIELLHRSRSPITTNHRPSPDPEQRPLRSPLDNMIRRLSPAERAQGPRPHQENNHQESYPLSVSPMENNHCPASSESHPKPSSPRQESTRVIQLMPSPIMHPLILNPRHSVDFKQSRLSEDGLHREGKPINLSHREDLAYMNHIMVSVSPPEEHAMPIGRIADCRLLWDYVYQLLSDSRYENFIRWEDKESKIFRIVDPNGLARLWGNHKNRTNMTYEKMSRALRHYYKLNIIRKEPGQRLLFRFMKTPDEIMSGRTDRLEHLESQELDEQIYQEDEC
Chain of ELF4 (Q99607 whole entry): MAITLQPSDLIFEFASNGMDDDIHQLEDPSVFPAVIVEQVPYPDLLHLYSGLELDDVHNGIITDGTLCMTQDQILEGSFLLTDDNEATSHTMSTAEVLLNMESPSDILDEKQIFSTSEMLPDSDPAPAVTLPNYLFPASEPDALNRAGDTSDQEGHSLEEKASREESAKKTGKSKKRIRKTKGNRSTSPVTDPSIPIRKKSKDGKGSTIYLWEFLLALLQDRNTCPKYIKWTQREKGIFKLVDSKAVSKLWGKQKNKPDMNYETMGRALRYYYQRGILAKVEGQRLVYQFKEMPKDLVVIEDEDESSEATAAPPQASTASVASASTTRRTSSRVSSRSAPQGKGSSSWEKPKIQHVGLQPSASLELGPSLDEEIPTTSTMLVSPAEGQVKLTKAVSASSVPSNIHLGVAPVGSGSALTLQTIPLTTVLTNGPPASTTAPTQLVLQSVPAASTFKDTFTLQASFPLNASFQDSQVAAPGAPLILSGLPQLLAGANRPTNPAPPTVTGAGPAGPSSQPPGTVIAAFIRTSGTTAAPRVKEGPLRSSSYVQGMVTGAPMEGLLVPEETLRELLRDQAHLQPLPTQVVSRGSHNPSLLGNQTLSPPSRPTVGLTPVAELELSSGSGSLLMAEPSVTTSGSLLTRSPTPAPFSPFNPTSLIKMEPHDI

With TTGTGT, the binding signal with FEV was 1.15 fold enrichment (6-mer frequency, TF over GST control); with ETV5, 1.14 fold enrichment (6-mer frequency, TF over GST control); in the assay with HSF1, 1.05 fold enrichment (6-mer frequency, TF over GST control); with SPIC, 1.04 fold enrichment (6-mer frequency, TF over GST control); in the assay with ELF4 it was 1.2 fold enrichment (6-mer frequency, TF over GST control); in the assay with ELK4, 1.28 fold enrichment (6-mer frequency, TF over GST control). Moreover, the binding signal in the assay with ETV2 is 1.29 fold enrichment (6-mer frequency, TF over GST control); with ELF3, 1.14 fold enrichment (6-mer frequency, TF over GST control); in the assay with CRX, 1.12 fold enrichment (6-mer frequency, TF over GST control); in the assay with ETV1 it was 1.09 fold enrichment (6-mer frequency, TF over GST control); with ERF, 1.4 fold enrichment (6-mer frequency, TF over GST control); in the assay with ETV3L it was 1.15 fold enrichment (6-mer frequency, TF over GST control). Further, the binding signal with ETS2 was 1.16 fold enrichment (6-mer frequency, TF over GST control); with SPDEF, 1.26 fold enrichment (6-mer frequency, TF over GST control); with ETV7, 1.34 fold enrichment (6-mer frequency, TF over GST control); with ELF5 it was 1.16 fold enrichment (6-mer frequency, TF over GST control); with ETV3 it was 1.27 fold enrichment (6-mer frequency, TF over GST control); with ETV6, 1.19 fold enrichment (6-mer frequency, TF over GST control).
